Source: PubChem BioAssay (NCI)
Values joined by “and” are separate entries in the source; they are usually repeats but may differ in a detail not shown here. Equal values may be shown once. About 79,000 compounds went through this panel and 15% of them were active in at least one assay; those are over-represented in the sample as a whole. More than one record can exist for a structure, and the calls need not agree. Active and inactive are the calls of the source. Rule as the data show it: active = growth inhibition above about 70%; inactive = the rest. Where a SMILES comes first, the peptide text is derived from it. The star is where a group is joined. Boc = CC(C)(C)OC(=O)*

Columns and labels:
[1] = NCI Yeast Anticancer Drug Screen. Data for the rad50 strain (AID 155);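 also: 0% = growth of vehicle-only cultures of the same strain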; conditions: S. cerevisiae rad50 strain growth inhibition; at 50.0 µM; stronger effect = higher value
Method in brief: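 Inhibition values express reduced yeast growth in compound-treated cultures relative to vehicle-treated controls.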

[2] = NCI Yeast Anticancer Drug Screen. Data for the mec2-1 strain (AID 157); conditions: S. cerevisiae mec2-1 strain, at 50.0 µM, stronger effect = higher value
Method in brief: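 Readout is yeast growth inhibition, normalised to vehicle-treated controls, in the mec2-1 strain exposed to compound.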

[3] = NCI Yeast Anticancer Drug Screen. Data for the sgs1 mgt1 strain (AID 161);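 also: 0% = growth of cultures given vehicle only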; conditions: S. cerevisiae sgs1 mgt1 strain, at 50.0 µM, stronger effect = higher value
Method in brief: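 This yeast growth screen uses a strain with defined DNA-repair lesions; compound-treated growth is compared with vehicle-treated growth.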

[4] = NCI Yeast Anticancer Drug Screen. Data for the cln2 rad14 strain (AID 165);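 also: 0% = growth equal to vehicle treated cultures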; conditions: S. cerevisiae cln2 rad14 strain, at 50.0 µM, stronger effect = higher value
Method in brief: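 Relative to vehicle controls, growth inhibition of compound-treated cln2 rad14 yeast was recorded.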

[5] = NCI Yeast Anticancer Drug Screen. Data for the bub3 strain (AID 167); conditions: S. cerevisiae bub3 mutant strain, at 50.0 µM, stronger effect = higher value
Method in brief: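 Steps: expose the mutant yeast strain to compound; grow alongside vehicle-treated cultures; measure growth; express inhibition against the vehicle cultures.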

[6] = NCI Yeast Anticancer Drug Screen. Data for the mlh1 rad18 strain (AID 175); conditions: S. cerevisiae mlh1 rad18 strain growth inhibition; at 50.0 µM; stronger effect = higher value
Method in brief: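 Test agents were incubated with a yeast strain of defined genotype (DNA damage repair defect). Inhibition of growth was derived by comparison with vehicle-exposed cultures.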

Measured: growth inhibition

NCCCNCCCCNCCCN
inactive: [1] 14.1% and -12.6% | [2] 30.6% and -27.4% | [3] 14.2% and -14.9% | [4] 8.5% and -10.2% | [5] 28% and -15.6% | [6] 19.6% and 3%

O=C1NC(=O)C(=Nc2c(O)[nH]c(=O)[nH]c2=O)C(=O)N1
inactive: [1] 2.65% and -11% | [2] -11.9% and -14.3% | [3] 2.3% and -10.6% | [4] -25.2% and -31.8% | [5] 1.1% and 16.6% | [6] 12.1% and -13.1%

CC(=O)Nc1ccc(-c2ccc(NC(C)=O)cc2)cc1
inactive: [1] -24.2% and -15.2% | [2] -41.9% and -24.6% | [3] -26.9% and -0.95% | [4] -182% and -42.9% | [5] -24.4% and -1.45% | [6] -10.1% and -21.2%

Nc1ccc(C(=O)O)c(O)c1
inactive: [1] -8.6% and 15.1% | [2] -7.4% and -2.45% | [3] -4.15% and -14.9% | [4] -40.9% and 1.75% | [5] 0.25% and -2.25% | [6] -8.05% and 24.8%

C[N+](C)(C)CCOP(=O)(O)OP(=O)([O-])OCC1CCC(n2ccc(N)nc2=O)O1 (stereo unspecified)
inactive: [1] 7.7% and 4.45% | [2] -11.1% and 0.25% | [3] -18.8% and 9.2% | [4] 5.8% and -2.15% | [5] -38.6% and 2.55% | [6] -38.8% and -3.45%

CC1C(=O)c2cc3c(cc2CCN(C)Cc2c1ccc1c2OCO1)OCO3 (stereo unspecified)
inactive: [1] 13.9% and 3.4% | [2] -16.4% and 5.75% | [3] -10.2% and 7.3% | [4] -3.65% and -3.7% | [5] -29.9% and -12.9% | [6] -31.8% and 14.6%

O=C(O)c1cc(O)c(O)c(O)c1
inactive: [1] 5.3% and 1.55% | [2] -12.6% and -7.9% | [3] 2.2% and 15.6% | [4] 15.6% and -9.5% | [5] 2.25% and 2.85% | [6] 5.8% and 3%

C=C1C(=O)OC2/C=C(/C)C3CC(O)C(C)(CC(OC(=O)/C(C)=C/C)C12)O3 (stereo unspecified)
inactive: [1] -9.75% and -7.75% | [2] -12.9% and -20.4% | [3] -6.85% and 0.45% | [4] 13.4% and 8.45% | [5] -5.25% and -26.3% | [6] -5.35% and 2.9%

Cc1ccc(N(O)C(C)(C)C)cc1
inactive: [1] -16.4% and -2.35% | [2] -17.9% and 7.6% | [3] -4.3% and 3.05% | [4] -3.85% and -1.2% | [5] -23.9% and 13.8% | [6] 9.15% and -11.9%

CN(C)C(c1ccccc1)C1COC2Cc3ccccc3C1O2 (stereo unspecified)
inactive: [1] -8.1% and -3.3% | [2] -4.55% and -11.4% | [3] 10.3% and -2.85% | [4] 2.05% and 6.35% | [5] -27.2% and -19.2% | [6] -6.6% and -23.6%

O=C(OCC(OC(=O)c1ccccc1)C(OC(=O)c1ccccc1)c1cnn(-c2ccccc2)n1)c1ccccc1 (stereo unspecified)
inactive: [1] -24.1% and 4.05% | [2] 4.1% and 15.4% | [3] -34.4% and -11.9% | [4] -35% and -15.7% | [5] -10.8% and -1.55% | [6] -4.25% and 17.6%

CC(C)C1CCC(NC(=O)Nc2ccccc2)CC1 (stereo unspecified)
79.5% (active) and 20.6% (inactive): [1]
inactive: [2] 48.5% and 20.3% | [4] 46.2% and -3.5% | [5] 66.7% and 23.6%
70.5% (active) and 43.2% (inactive): [3]
81.1% (active) and 44.8% (inactive): [6]

Oc1ccc(-c2ccc(O)cc2)cc1
inactive: [1] 36.2% and -18.6% | [2] 2.45% and -3.75% | [3] 7.4% and -17.4% | [4] 19.9% and -27.9% | [5] 11.9% and 12.9% | [6] 13.8% and 19.3%

C/C=C(\Br)C(=O)O
inactive: [1] -8.1% and 24.1% | [2] -10.7% and -5.4% | [3] 1.7% and 0.25% | [4] -10.1% and -19.2% | [5] -15.1% and 5.8% | [6] 9.25% and 12.8%

CCCCNC(=S)S
inactive: [1] -1.1% and -33.5% | [2] -19.8% and -30.9% | [3] 0.65% and -20.4% | [4] -7.65% and -14.2% | [5] 11% and -23.7% | [6] -6.9% and -22.5%

CC(=O)NC(C(=O)O)=C(C)C
inactive: [1] -9.2% and 18% | [2] -7.55% and -6.25% | [3] -1.45% and 13.9% | [4] -16.9% and 16.8% | [5] 7.95% and 2.25% | [6] -5.2% and 27.9%

CCCCCCC1OCC(COC)O1 (stereo unspecified)
inactive: [1] 5.25% and 2.25% | [2] -3.1% and -10.5% | [3] -1.9% and -11.1% | [4] -4.55% and 6% | [5] 0.5% and -2.35% | [6] -2.45% and -10.2%

COC(=O)C(C)NC(=O)C(CCSC)NC(=O)C(Cc1ccccc1)NC(=O)OC(C)(C)C (stereo not drawn) (Boc-Phe-Met-Ala-OMe; configuration not given here)
inactive: [1] -7.05% and 1.75% | [2] -15.3% and 1.15% | [3] 2.4% and 6.3% | [4] 5.05% and 10.7% | [5] 0.15% and -11.9% | [6] 12.4% and -70.9%

CCOC(=O)C(N)Cc1ccc(O)cc1 (stereo unspecified)
inactive: [1] 16% and 0.4% | [2] 8.05% and 6.55% | [3] -0.85% and -11.8% | [4] 6.25% and -19.6% | [5] 10.7% and 1.75% | [6] 23.4% and -1.7%

COC1OCCC(n2c(C)cc3c(N)ncnc32)C1O (stereo unspecified)
inactive: [1] -7.3% and 1.55% | [2] -19.2% and -8.6% | [3] -28.6% and -11.8% | [4] -4.15% and -1.7% | [5] -22.1% and -20.6% | [6] -29.2% and 2.05%

O=c1cc2oc3cc(O)c(O)cc3c(-c3ccccc3)c-2cc1O
inactive: [1] -4.25% and 15.2% | [2] -16.1% and 32.5% | [3] -3.15% and 25.9% | [4] -5.9% and -23.8% | [5] -10.2% and 15.9% | [6] -4.15% and 34.9%
